ChEMBL document CHEMBL1157539, “Thousands of chemical starting points for antimalarial lead identification” (Nature, 2010)

Experiments:
Type in all cases: functional
Plasmodium falciparum [1] = experiment: GSK_TCMDC: Inhibition of Plasmodium falciparum 3D7 in whole red blood cells, using parasite LDH activity as an index of growth. Test compounds present at 2uM
Plasmodium falciparum [2] = experiment: GSK_TCMDC: Inhibition of Plasmodium falciparum Dd2 in whole red blood cells, using parasite LDH activity as an index of growth. Test compounds present at 2uM
HepG2 = experiment: GSK_TCMDC: Percent inhibition of human HepG2 cell line. Test compounds present at 10uM.

Compound | Inhibition (Plasmodium falciparum [1]) | Inhibition (Plasmodium falciparum [2]) | Inhibition (HepG2)
O=C(NC1CC1)c1cnc(N2CCN(Cc3c(F)cccc3Cl)CC2)c(Cl)c1.O=C(O)C(F)(F)F | 93% | 93% | 0%
Cc1ccc(Nc2nc3cc(N(C)c4ccnc(Nc5cccc(CCS(C)(=O)=O)c5)n4)ccc3n2C)cc1.O=C(O)C(F)(F)F | 99% | 73% | 78%
COc1ccc(CN(C)CCCSc2ccc(NC(=O)c3cccc4c(=O)cc(-c5ccccc5)[nH]c34)cc2)cc1OC | 93% | 94% | 15%
CN(C)C(CNC(=O)c1cc(-c2ccncc2)c(-c2ccc(NC(=O)Nc3cccc(Cl)c3)cc2)o1)c1ccccc1.O=C(O)C(F)(F)F (configuration not stated) | 100% | 100% | 12%
Cc1nn(C)c(C)c1CN(Cc1nc(-c2cccc(Oc3ccccc3)c2)oc1C)C1CC1 | 100% | 98% | 7%
Cc1cccc2nc(-c3ccc(-c4ccc(NC(=O)Nc5ccc(F)c(F)c5F)cc4)s3)[nH]c12 | 100% | 99% | 58%
O=C(Nc1ccc(Oc2ccccc2)cc1)N1CCC(CCN2CCC(c3c[nH]c4ccccc34)CC2)CC1 | 100% | 36% | 42%
COc1cc(-c2nc(-c3ccccc3)c(-c3ccccc3)[nH]2)ccc1OCCN(C)C | 100% | 100% | 0%
O=C(Nc1ccccc1)N(Cc1ccccc1-c1cccc(CNCCc2ccccc2)c1)C1CCN(Cc2ccccc2)CC1.O=C(O)C(F)(F)F | 100% | 59% | 95%
